ALR H2O2 inh – blocks human ALR sulfhydryl oxidase activity | inhibition, % (test concentration not listed) | P55789 | purified ALR, DTT oxidation, H2O2 HRP-luminol luminescence | actives 3.8% (n = 290,000) | AID 485317;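 active means mean replicate inhibition above about 79%, with every replicate also reaching it, limit read from the data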
A3G deaminase – APOBEC3G (human) deaminase inhibition; actives 0.28% (n = 330,000); recombinant A3G, ssDNA deamination FAM/TAMRA fluorescence; AID 493012; inhibition, % at 20 µM; Q9HC16;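 active means inhibition of at least 40% at 20 µM, with no more than 30% in the related APOBEC3A deaminase screen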;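 further: plate controls were DMSO wells with A3G for no effect and wells lacking A3G enzyme for full effect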
PfM18AAP inh – blocks P. falciparum M18 aspartyl aminopeptidase. recombinant PfM18AAP, H-Glu-NHMec fluorogenic cleavage. inhibition, % at 7.35 µM. actives 1.2% (n = 290,000). AID 1822;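 active means inhibition above the campaign mean inhibition over all tested compounds plus 3 SD, cut at about 28% in these data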;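 further: 0% = plate median of test compound wells and 100% = 2 mM ZnCl2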
APOBEC3A inh – blocks human APOBEC3A ssDNA deamination. inhibition, % at 20 µM. P31941. recombinant A3A, FAM/TAMRA ssDNA deamination fluorescence. AID 493011. actives 0.41% (n = 330,000);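 active means at least 40% inhibition at 20 µM here, with at most 30% in a related deaminase screen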;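 further: plate controls were A3A with DMSO for no effect and wells lacking A3A enzyme for full effect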
NRP1-CendR mod – alters CendR peptide binding to human NRP-1; O14786; FAM-RPARPAR peptide binding to NRP-1, fluorescence polarization; inhibition, % at 25 µM; actives 0.85% (n = 360,000); AID 602438;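 active means inhibition or corrected inhibition above about 18%, plus a signal ratio from 0.5 to 1.5, limit read from the data, passing the limit was not always enough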
Yeast superoxide – lowers age-related superoxide in aged yeast cells; superoxide response (% of plate mean), % at 10 µM; S. cerevisiae aged cells, superoxide DHE fluorescence; active compounds read low; actives 0.18% (n = 330,000); AID 2690;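 active means superoxide response under a set limit, about three screen SD below normal, cut at about 65% in these data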;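 further: yeast aged for seven days with compound at 30 °C before DHE staining; 100% = average MFI of all compound-treated wells on the plate with controls excluded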
A3A conf – APOBEC3A (human) deaminase inhibition, confirmed | shares compounds with APOBEC3A inh | recombinant A3A, ssDNA deaminase UDG fluorescence assay | inhibition, % at 20 µM | actives 63% (n = 1,400);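 active means inhibition reaching a set limit, 80% of the first screen's cutoff, at 20 µM in any replicate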;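 further: plate controls were DMSO wells with A3A for no effect and wells lacking A3A enzyme for full effect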
UDG ctr A3A – counter-screen for APOBEC3A inhibitors: UDG | shares compounds with APOBEC3A inh | UDG counterscreen, FAM/TAMRA uracil oligo fluorescence | inhibition, % at 20 µM | 1,000 tested, under 10 active | AID 504714; call rule not given here
* marks the source's active call; other numbers are inactive results; nt = no result shown. Most compounds without a hit are left out; they make up all but 5.2% or so of the library.

SMILES	ALR H2O2 inh	A3G deaminase	PfM18AAP inh	APOBEC3A inh	NRP1-CendR mod	Yeast superoxide	A3A conf	UDG ctr A3A
CN(C)c1ccc(O)c2c1CC1CC3[C@@H](N(C)C)C(=O)C(C(N)=O)C(=O)[C@]3(O)C(=O)C1C2=O (stereo not given in full)	nt	11.7	nt	53.8*	20.2	100.9	29.5*	-1.5
O=C1N=C(N2CCOCC2)S/C1=C/c1cccs1	-9.5	-1.3	-4.8	70.7*	1.9	92.3	-1.5	-2.5
Cc1ccc(C)c(NC(=O)c2cc[n+](C)cc2)c1	-0.3	8.6	3.0	78.9*	-2.3	102.8	68.8*	-2.0
CCn1c(/C=C/N(C)c2ccccc2)[n+](CC)c2ccc(Cl)cc21	-2.7	18.7	-12.0	41.7*	4.7	89.7	64.3*	-2.2
Cc1ccc2c(c1)S/C(=C/c1ccc[n+](CCO)c1)N2C	33.6	14.9	9.6	55.6*	1.0	96.5	88.2*	2.0
CC(C)C(=O)NNC(=O)CSc1ncnc2c1cnn2-c1ccccc1Cl	10.4	-6.9	-5.9	-3.8	9.8	105.1	nt	nt
CC(C)OCCCNC(=O)C1CCC(=O)N1C(C)C (stereo not given)	-6.8	1.2	3.7	32.9	-2.5	95.1	nt	nt
CN(C)c1ccc(/C=N/NC(=O)c2cc(-c3ccc4c(c3)OCO4)n[nH]2)cc1	4.8	-5.1	-1.7	-2.6	-49.8	106.8	nt	nt
COc1ccccc1N/C(N)=N/c1nc(CSc2nc3ccccc3s2)cc(=O)[nH]1	0.8	0.9	-11.9	5.4	nt	95.4	nt	nt
COc1ccc(C(=O)OCC(=O)N2CCCC2=O)c(OC)c1	-9.0	-2.4	-2.3	-0.1	11.6	106.5	nt	nt
CCN1CCN(c2ccccc2NC(=O)c2ccc(-n3cccn3)cc2)CC1	nt	9.4	nt	46.0*	11.2	127.4	27.7	nt
CC(C)(C)OC(=O)[C@H](Cc1ccccc1)NC(=O)c1nc[nH]c1C(=O)NC1CCNCC1	-10.0	-0.2	nt	0.5	9.1	100.0	nt	nt
N#CCC(=O)N/N=C/c1cn(Cc2ccccc2C#N)c2ccccc12	-7.0	18.4	2.4	56.3*	2.3	93.2	71.9*	3.1
COc1ccc(-n2ncc3c(=O)n(CC(C)=O)cnc32)cc1	-11.4	-3.4	-0.5	42.8*	-5.3	92.4	-3.2	-1.7
Fc1ccc(CSc2ncnc3scc(-c4ccccc4)c23)cc1	-9.5	8.4	-3.2	13.1	4.0	108.5	nt	nt
COc1ccc(/C=N/Nc2nc(C)cc(=O)[nH]2)cc1OC	25.5	-9.9	-8.2	-2.6	12.9	106.2	nt	nt
CCCCn1c(N)c(N(CC(C)C)C(=O)COC(=O)c2ccccc2NCCO)c(=O)[nH]c1=O	-1.4	8.0	nt	41.5*	-15.6	114.6	16.7	nt
Cc1ccc(C)c(NC(=O)c2ncn[nH]2)c1	6.5	12.3	4.8	45.3*	-2.2	99.7	40.8*	-1.2
CC(=O)Nc1cc(-c2ccccc2)ccc1O	99.5*	16.4	6.2	46.6*	-9.8	113.2	60.1*	-2.9
COc1ccc(NS(=O)(=O)c2ccc3c(c2)N(C(C)=O)CCS3)cc1	-1.8	4.3	1.9	0.9	-6.9	104.1	nt	nt
OCCNC1=NCCN1	-4.3	17.9	-0.3	56.0*	-6.6	95.3	76.4*	1.4
O=C(c1c(F)cccc1Cl)N(Cc1ccco1)C1CCS(=O)(=O)C1 (stereo not given)	nt	nt	nt	nt	-14.9	nt	nt	nt
NC(=O)CC(NC(=O)Cc1ccc(Cl)cc1)c1ccc(NC2CCCCC2)c([N+](=O)[O-])c1 (stereo not given)	2.7	-4.2	nt	-1.1	-16.3	100.2	nt	nt
O=C(Cn1nnc2ccccc21)OCC(=O)c1ccc(Cl)c(Cl)c1	-4.0	0.0	3.1	40.5*	-4.1	107.7	1.1	nt
COc1ccc(C(=O)OCC[N+]2(C)CCCCC2)cc1	nt	11.8	-3.7	64.4*	1.2	93.3	78.5*	-3.0
SMILES	ALR H2O2 inh	A3G deaminase	PfM18AAP inh	APOBEC3A inh	NRP1-CendR mod	Yeast superoxide	A3A conf	UDG ctr A3A
O=C1OC(c2ccc3c(c2)OCO3)=N/C1=C\c1ccc(C(=O)O)cc1	nt	10.6	18.1	40.2*	-74.4	100.8	32.2*	-2.6
Cc1ccc(CNC(=O)CCNC(=O)c2ccc([N+](=O)[O-])cc2)cc1	-16.1	12.3	nt	45.9*	-1.7	97.6	40.6*	1.0
CCN(CC)C(=O)Cn1cc(SCC(=O)NC)c2ccccc21	-5.5	11.0	-3.7	82.9*	9.4	86.7	0.9	nt
COC(=O)Cn1cc(/C=C/c2cc[n+](C)cc2)c2ccccc21	-47.3	25.3	-5.5	65.6*	132.4	101.8	66.7*	-0.2
CCN1C(=NCCOC)N[C@@H](c2cccc(C(F)(F)F)c2)C(C(=O)OC)=C1C	-3.1	13.7	nt	44.9*	12.5	99.6	80.4*	-1.8
COc1ccc(OC)c(NC(=O)c2cccnc2Sc2cc(C)ccc2C)c1	-20.1	3.8	5.3	0.2	8.8	102.2	nt	nt
O=c1c2c(C(F)(F)F)cc(C(F)(F)F)nc2[nH]n1-c1ccccc1	25.6	-3.5	14.1	-1.6	-1.8	102.0	nt	nt
CCn1c(=O)n(CC)c2cc(S(N)(=O)=O)ccc21	-9.6	-7.0	3.9	-3.1	0.4	91.2	nt	nt
Cc1sc2ncnc(N(C)Cc3ccco3)c2c1C	-3.5	-2.8	5.1	-1.5	-5.3	85.0	nt	nt
Nc1ncncc1-c1ccc(F)cc1	nt	nt	nt	nt	-1.0	nt	nt	nt
Cc1ccnc(NS(=O)(=O)c2ccc(NC(=O)Cc3cccs3)cc2)n1	-4.0	29.5	6.3	54.2*	-45.7	108.8	61.4*	-4.3
CC(NC(=O)C(Cc1ccccc1)N1C(=O)C2C3CCC(C3)C2C1=O)c1ccccc1 (stereo not given)	-3.4	-7.4	-10.5	-1.2	0.2	100.7	nt	nt
CC(C)C1Nc2ccc(C(=O)O)cc2C2C=CCC21 (stereo not given)	-8.6	27.9	11.8	40.2*	-1.6	90.5	41.9*	6.3
COc1ccccc1N(CC(=O)Nc1ccc2c(c1)OCO2)S(=O)(=O)c1ccccc1	1.3	16.9	2.7	48.6*	5.2	100.5	64.4*	-3.8
Cc1nn2c(=O)[nH]cnc2c1Cl	nt	nt	nt	nt	-6.3	nt	nt	nt
O=C1C=C(Nc2ccccc2)C(=O)c2ccccc21	nt	-8.5	4.0	65.1*	-0.3	168.5	-1.4	2.8
Cc1oc2c(CN3CCCC3)c(O)ccc2c(=O)c1-c1ccc(Br)cc1	-0.9	-6.9	11.2	-4.6	7.1	95.0	nt	nt
N#Cc1ccc(S(=O)(=O)N2CCN(C(=O)C3CC(=O)N(c4ccc5c(c4)OCCO5)C3)CC2)cc1 (stereo not given)	-1.2	-1.5	nt	-0.5	11.1	102.7	nt	nt
Cc1cc(C(=O)NC(C)CCC(C)C)c2ccccc2n1 (stereo not given)	-4.7	3.4	2.9	46.3*	-7.0	95.1	1.1	nt

Bioassay records deposited in PubChem BioAssay by several laboratories.
